# Key:
# [1] = molecular target: GABARAPL2, P60520; test: median log2 fold change of GCK-ALFA target abundance (FLAG IP / Myc IP barcode read proportion) (log2 ratio); each designed protein is fused to an ALFA-tag nanobody in HEK293 cells to bring the named protein to FLAG-tagged glucokinase (GCK); Myc marks an untargeted standard; higher = target protein stabilised (more abundant); conditions: target protein: 3xFLAG-MCP-GCK-ALFA reporter; HEK293 landing pad (RPLP)
# Procedure, shortened: (§1)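 Sequencing of reverse-transcribed, amplified circular RNA barcodes from anti-FLAG and anti-Myc immunoprecipitates provided the readout for an ALFA-nanobody-fused binder library recombined into HEK293 landing-pad cells. Those cells were induced with 2 μg mL^−1 doxycycline, transfected with a plasmid expressing a FLAG-tagged target and a Myc-tagged standard, and lysed after 48 h. Target abundance is the per-binder median log2 ratio of FLAG to Myc barcode read proportions. Only barcodes at a proportion of ≥10^−7 in both replicates and binders with ≥3 barcodes per replicate were kept, with a 10^−6 pseudocount added before the two replicates were pooled.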
# [2] = molecular target: T1, FBXL12, Q9NXK8; test: as above; conditions: target protein: 3xFLAG-MCP-GCK-ALFA reporter; HEK293 landing pad (RPLP)
# T1 chain: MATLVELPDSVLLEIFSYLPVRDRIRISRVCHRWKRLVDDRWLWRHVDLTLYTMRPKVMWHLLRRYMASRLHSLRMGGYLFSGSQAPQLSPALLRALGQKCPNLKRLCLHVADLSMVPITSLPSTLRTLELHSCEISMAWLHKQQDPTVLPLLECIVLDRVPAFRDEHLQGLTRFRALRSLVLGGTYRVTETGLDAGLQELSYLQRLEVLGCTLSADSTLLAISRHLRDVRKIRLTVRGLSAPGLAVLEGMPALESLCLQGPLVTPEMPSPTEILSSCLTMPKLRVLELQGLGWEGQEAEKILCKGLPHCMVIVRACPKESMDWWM
# Procedure, shortened: as §1
# GABARAPL2, P60520, sequence (P60520 whole entry, the tested form may be a part): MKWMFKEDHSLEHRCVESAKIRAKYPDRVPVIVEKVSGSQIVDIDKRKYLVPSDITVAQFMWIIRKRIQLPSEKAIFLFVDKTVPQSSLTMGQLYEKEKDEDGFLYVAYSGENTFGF
Binder,median log2 fold change [1],median log2 fold change [2]
GBRAPL2_0_7203 (protein) YLEEIEKAKSLSPEELFKKLKELVKKLAEDKSISPEEKEEILEAIIKLAGEKVKETKTEETEKQFDEIVELAVEVAEKIDPNLAAYIRTLAGSLLYENES,0.0798,–
GBRAPL2_0_7195 (protein) VEEEIERISELPIEEAAEEGVRLVERVVADPSFTDEEKVEVALRVVDILAKKVKEEKTEEAEDIYVEALDEIRKLLLSVGPELANYVYAEGGSELMEIES,0.163,–
GBRAPL2_0_7193 (protein) IEERIEKMKELSIEEAVKEGIEIVEEVMKDPSFTDEEKVEIAERVVDIVAEKAKEEKTEEALDLAVEFARKVREILEKISPEDAAYVETRMGAELMEIES,0.33,–
GBRAPL2_0_7198 (protein) YLERIEKAKELSPEETFKALKEIVKELAEDDSISLEELEEILEKIVELAAEKVKETKKEEDLEKFDEIVDLATEAAAKRDPNLAAYIDTYGGSLLIEVEE,0.104,–
GBRAPL2_0_7200 (protein) YLEEIEKAKELSPEEAFKKLKELVKELAEDDSISLEELEEILEKIIELAAEKVKETKSEEDLKKFDEIVDLATEAAAKRDPLLAAYIDTYGGSLLIEVEE,0.104,–
GBRAPL2_0_7192 (protein) YEERLEEISKLPIEEFAKEAVRIVEEAAKDPSLSLEELEEIALRAIRLLYEKVKEEKTEEAEDIYVEAADRIREILKKIDPNLAAYVATEAGALLYEWES,-0.305,–
GBRAPL2_0_7206 (protein) YEAEIEAAKKLTPEEAFKKLKELVKKLAKDTSLSKEELEKILEAIIDLAYEIYKKEKTEEAEEAFDEIVDLAVEAAAKRDPNLAAYIATYGGSKIMEAES,0.12,–
FBXL12_hotspot_109_5 (protein) MTVLLVARATTPEAARRTGETALAIARGLRAAGHEVIAVIVTLEEAREIAEATAAELRALGAEVRLRTAATPEEVERAYAELRAEALARLDAREAAAAAA,–,-0.531
GBRAPL2_0_7199 (protein) YLEEIEKAKELSPEEAFEKLEKLVKELAEDDSISLEELEEILEAIIELAAEKVKETKREEDLEKFDRIVDLAAEAAAKRDPNLAAYIRTYGGSLLIEVEE,0.196,–
GBRAPL2_0_7205 (protein) YEEEIEKAKELSPEELFKALKELVKKLKEDDSISLEELEEILLRILELAAEKVKEVKTEEAEEAFDELVELAVEAMKKRDPNMANYIETYGGSLLYEIES,0.126,–
FBXL12_hotspot_69_88 (protein) MIEVRVSESSVEYALELGRAAVEKLEEAVKNGDWETAERLVDLIISIAEAIAELRPEEAIELLERAAKILKKDDSEKAKELLEKVEKKIKELKKKAKELK,–,-0.107
FBXL12_hotspot_78_95 (protein) MRVLRIVIPADLPPDPEQRQRGIEYQAQAAIEAVRAGWEVVIEAADTPEAKRAALEILRRTLAETGDPERIRSPEGENAREILARLEAELAAEEAAAAAA,–,-0.49
FBXL12_hotspot_69_87 (protein) EFTVIVRDVSVEYALALAEAALERAEEALAAGDREAFLRLARVALAAIENILEEDPERALELAERLAELLERADDPRFEPLLERARELIERARRLLEERR,–,-0.369
GBRAPL2_0_7202 (protein) YLEEIEKAKELSPEELFKKLKELVEKLAEDDSISPEEKEEILLKIVELAAEKVKETKTEEDEKKFEEIVELAVKVAEKIDPNLAAYIRTHAGSLLYENES,0.0999,–
GBRAPL2_0_7188 (protein) VEERIKEAEKLSIEEASKKFIEIIKEVVEDPSYSLEEIEEIALRIMKALTKIVKKENTEEAEKIYAETADKIREILSKVDPNIANYIETEAYSELLEIEE,-0.00159,–
FBXL12_hotspot_78_93 (protein) MRTLVISIPAFVSPDAAARARGIAYQAAAAIEALRAGWEVVISHADTPEAKRAALTILERAVAETGDEARIRSEEGRGAREILAELRAALAAEDEAAAAA,–,-0.726

Binder,median log2 fold change [1],median log2 fold change [2]
GBRAPL2_0_7190 (protein) YEEELEEISKLPIEEFAERGVELVERAVADPSLSLEELEELALRVIRLLYEKVKEEKTEEAEDIYVEAADRIAAILAAVDPRLAAYVATEAGSLLYEWES,-0.38,–
GBRAPL2_0_7201 (protein) YLEEIEKAKKLSPEEAFKKLKELVKKLAEDDSISLEELEEILEKILKLAAEKVKKTKKEEDLEKFEEIVDLATEAAAKRDPLLAAYIDTYGGSLLIEVEE,0.0418,–
GBRAPL2_0_7204 (protein) YLEKIEKAKSLSPKELFEALKKLVKELAKDKSVSPEEKEEILEAIIKLAAERVKETKTEEDEKAFEEIVKEAVKVAEKIDPNLAAYVRTYAGSLLYEIES,0.0789,–
GBRAPL2_0_7197 (protein) YLKEIEEMKKLSPEEAFEKAKELVKKLAEDKTISPEELEKILEAILELAAEIVKKTKEEKMEEKFDELADLAVKAAAKKDPNLAAYIASYAGSLRYEVES,0.245,–
FBXL12_hotspot_69_89 (protein) MIEVRASESSIEYVKELAESALKLAKKALKEKDLETLLKLAEILISAAREIAKYEPEYALELLKELLKLLKEAKTEEAEKAAKEAEKAIKEIKKLIEERK,–,0.238
FBXL12_hotspot_77_92 (protein) MSHLEIVVSQPATPPERREEALARARHTARYAAEIARGAKERQPELRITLVVRSEADPETTRALVRILAETAKELGVELVVEVAPENEAVAREVLAELGL,–,0.051
GBRAPL2_0_7194 (protein) IEERIEELKKLSIEEAVKEGIRLVKEVKEDESFSKEEIVEIAERVAKIVAEKAKEEKTEEALDLAWKFADEVREILKEIDPNDAAYVESEIGSELMEIES,0.238,–
FBXL12_hotspot_81_96 (protein) ATRELRITLQFTADDTEEEIIRRGRYHLELMYEAAKAGWEIASVTLDEAALEKSLTPERQALARRVTAILQEAAAEFRAARDAPDSVFDAILAEALARLA,–,0.19
GBRAPL2_0_7191 (protein) YEEELKKISELPIEEFAKRGVELVERAAKDPSLTLEELEELAERVIELLIEKVKEEKTEEAEEIYVEAADRIREILLKIDPNLAADVATEAGAGLYEIES,0.23,–
FBXL12_hotspot_77_91 (protein) MKTVTIRVSFPAVPPEEAEALRERALRAMETALEIARGLKAAHPDVKIVIVLRIEGNPEVAREVAERAVREAHELGIEFRDESAPEVRAAAEALLAALAA,–,-0.734
GBRAPL2_0_7187 (protein) YRKEIEEAKKLSIEEAAEKFIKLVKEAVEDPSFSKEEIEELALEIVDTLVEIVKKENTEEAEDIYAETIREIREILEKVDPNLAAYVETEGFSKLLEIEE,0.0199,–
FBXL12_hotspot_109_6 (protein) MRVILSALGTEPELAERTFEATVTIAEGLLAAGHEVRVVLVAVEENREVAEAAAARLRALGAEVRLVVEETPEAAREAHERLLAEAEEELDREEEERERA,–,0.11
FBXL12_hotspot_69_90 (protein) MIEVKASKESVDYVAELMKSALELAKKYLKEGDYENLLKAAEILIGAARAIKEYKPEEAAKLLEELIKVLKEAGTPEAKELAKEAEKVLEEIKKIIKERE,–,-0.0708
GBRAPL2_0_7189 (protein) LEERLEAARELSIEEAAEELLRLIREAVEDPSFSLEEIEELARRAVEVLVEIVRRENTEEAEEIAAETADEMREILLEIDPNLAADVETEFYSELLEIEE,-0.521,–
GBRAPL2_0_7196 (protein) YLERIEKMKKLSPEEAYKEAKKLVEELAKDESISPEELEKILEAILEMMAEFVKKTKKEEMEKKFDEIADLAVEAAAKKDPNLAAYIASYAGSLRVEVES,0.192,–
FBXL12_hotspot_78_94 (protein) MRKLVITIPEPVTPDEEARRRGVEYQAQAAIEALKAGWEVVISHADTPEAKRAALEILEKAVAETGDKEKIKSADGKNADEMLAELKAELAEEEARRAAA,–,0.319

# — the supplement of paper PMC12632987
